“And” between values parts separate entries of the source, which are not always exact repeats. Identical values can stand only once. Records with an inconclusive call do not appear. The source holds several records for some structures; these can differ, active in one and inactive in another. The source made the active and inactive calls. Unless noted, calls follow the shape of the full dose curve.

In PubChem BioAssay (Tox21) one finds Potency and activity change, negative = cytotoxicity data, which are given here for 25 compounds.

Assay [1] is described as follows: qHTS assay to identify small molecule antagonists of the sonic hedgehog signaling (Shh) pathway (AID 1259369). Also: nearly all actives have a fitted effect of over 45% in size. Also: potency is read from the fitted curve at half-maximal effect. The essentials: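 Stable Gli1-Luc reporter NIH/3T3 clone; quantitative HTS in stimulated mode with conditioned medium. Luminescence measured after 24hr compound treatment at 37 C.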
In general terms: Quantitative high-throughput screening tests each substance at several concentrations.

Assay [2] concerns the target Estrogen receptor beta (Homo sapiens) (UniProt Q92731). The assay is described as follows: qHTS assay to identify small molecule agonists of the estrogen receptor beta (ER-beta) signaling pathway (AID 1259377; active = well fitted activation curve with a large enough effect in the signal ratio in the repeat runs, not every such curve was filed as active; the % refers to the signal ratio; also: potency is read from the fitted curve at half-maximal effect). The essentials: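 HEK293T ER-beta-UAS-bla; 2% charcoal-stripped FBS; cells pre-incubated 6 hr, compound 16 hr, 37C/5% CO2; LiveBLAzer B/G FRET substrate 2 h RT; fluorescence intensity read.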

The target is the same in assay [3]. The assay is described as follows: qHTS assay to identify small molecule antagonists of the estrogen receptor beta (ER-beta) signaling pathway (AID 1259378; active = well fitted inhibition curve with a large enough effect in the signal ratio in the repeat runs, not every such curve was filed as active; the % refers to the signal ratio; also: potency is read from the fitted curve at half-maximal effect). The essentials:
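ER-beta-UAS-bla HEK293T cells in 2% charcoal-stripped FBS medium treated with compound plus 1nM final 17-beta-estradiol for 16 hr at 37C. Beta-lactamase reporter read by FRET substrate fluorescence after 2 hours at room temperature.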

Assay [4] in a line: qHTS assay to identify small molecule agonists of the androgen receptor (AR) signaling pathway in the presence of an antagonist - cell viability counter screen (AID 1259379; active = well fitted curve in the direction sought with a large enough effect in the repeat runs; an effect the other way counts as inactive or inconclusive; also: nearly all actives have a fitted effect of over 25% in size; also: potency is read from the fitted curve at half-maximal effect;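 as to activity change, negative = cytotoxicity: MDA-kb2 human breast cancer cells carrying an MMTV luciferase reporter; series mostly up to about 92 µM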). The essentials: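 Nilutamide-containing (3.0uM final) MDA-kb2 cultures, 3,000 cells/well, were treated with compounds across 15 concentrations. After 16 hr at 37C with no CO2, cell viability was determined by CellTiter-Fluor fluorescence in the luciferase assay wells.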

A short description of assay [5]: qHTS assay to identify small molecule agonists of the estrogen receptor beta (ER-beta) signaling pathway - cell viability counter screen (AID 1259380; active = well fitted curve in the direction sought with a large enough effect in the repeat runs; an effect the other way counts as inactive or inconclusive; also: nearly all actives have a fitted effect of over 30% in size; also: potency is read from the fitted curve at half-maximal effect). The essentials:
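Steps: plate ER-beta-UAS-bla HEK293T cells, rest 6 hr; add compounds in DMSO; incubate 16 hr at 37C, 5% CO2; add FRET substrate 2 hr; add CellTiter-Glo, wait 30 min at room temperature; read luminescence.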

Assay [6] in a line: qHTS assay to identify small molecule antagonists of the estrogen receptor beta (ER-beta) signaling pathway - cell viability counter screen (AID 1259382; active = well fitted curve in the direction sought with a large enough effect in the repeat runs; an effect the other way counts as inactive or inconclusive; also: series mostly up to about 92 µM; nearly all actives have a fitted effect of over 55% in size). The essentials: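 Viability is scored by CellTiter-Glo luminescence (30 min, room temperature) in ER-beta-UAS-bla HEK293T wells already read for reporter fluorescence. Compound exposure lasts 16 hr at 37C alongside 1nM 17-beta-estradiol in charcoal-stripped serum medium.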

Assay [7] deals with Androgen receptor (Homo sapiens) (UniProt P10275). As to the kind of experiment: qHTS assay to identify small molecule agonists of the androgen receptor (AR) signaling pathway in the presence of an antagonist (AID 1259381). Also: nearly all actives have a fitted effect of over 15% in size. The essentials: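 Reporter-gene luminescence from MDA-kb2 cells exposed 16hr at 37C (0% CO2) to 15-point compound titrations with 3.0uM final nilutamide as AR antagonist.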

Assay [8] addresses Estrogen receptor (Homo sapiens) (UniProt P03372). The assay is described as follows: qHTS assay to identify small molecule agonists of the estrogen receptor alpha (ER-alpha) signaling pathway in the presence of an antagonist (AID 1259383). Also: top concentration of the series differs between compounds; nearly all actives have a fitted effect of over 15% in size. The essentials:
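Readout was ERE-driven luciferase luminescence in VM7Luc4E2 cells, which express full-length ER-alpha endogenously. Compounds were tested at 15 concentrations for 22hr alongside 10.0nM ICI-182,780 (final concentration).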

Assay [9] is described as follows: qHTS assay to identify small molecule agonists or antagonists of the thyroid stimulating hormone receptor (TSHR) signaling pathway - wild type cell line counter screen (AID 1259384). The essentials: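 Wild-type Hek293 cells, 800/well, 18 h at 37C, then compound with Ro20-1724 for 30 min RT. cAMP by HTRF (cAMP-d2/anti-cAMP cryptate), 1 h RT, fluorescence read. 15 concentrations, triplicates.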

Assay [10] has as its target Thyrotropin receptor (Homo sapiens) (UniProt P16473). The assay is described as follows: qHTS assay to identify small molecule antagonists of the thyroid stimulating hormone receptor (TSHR) signaling pathway (AID 1259385). Also: nearly all actives have a fitted effect of over 20% in size. The essentials:
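TSHR-HEK293 cells (800/well) plated 18 h, then compounds with Ro20-1724 and TSH at 1.5 ng/mL final, 30 min at room temperature. cAMP quantified by HTRF (cAMP-d2/anti-cAMP-cryptate, 1 h); 15 concentrations in triplicate.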
% is scaled to controls: 0 for no effect and ±100 for the full control effect.

Thyrotropin receptor (Homo sapiens), sequence (P16473 whole entry, looked up): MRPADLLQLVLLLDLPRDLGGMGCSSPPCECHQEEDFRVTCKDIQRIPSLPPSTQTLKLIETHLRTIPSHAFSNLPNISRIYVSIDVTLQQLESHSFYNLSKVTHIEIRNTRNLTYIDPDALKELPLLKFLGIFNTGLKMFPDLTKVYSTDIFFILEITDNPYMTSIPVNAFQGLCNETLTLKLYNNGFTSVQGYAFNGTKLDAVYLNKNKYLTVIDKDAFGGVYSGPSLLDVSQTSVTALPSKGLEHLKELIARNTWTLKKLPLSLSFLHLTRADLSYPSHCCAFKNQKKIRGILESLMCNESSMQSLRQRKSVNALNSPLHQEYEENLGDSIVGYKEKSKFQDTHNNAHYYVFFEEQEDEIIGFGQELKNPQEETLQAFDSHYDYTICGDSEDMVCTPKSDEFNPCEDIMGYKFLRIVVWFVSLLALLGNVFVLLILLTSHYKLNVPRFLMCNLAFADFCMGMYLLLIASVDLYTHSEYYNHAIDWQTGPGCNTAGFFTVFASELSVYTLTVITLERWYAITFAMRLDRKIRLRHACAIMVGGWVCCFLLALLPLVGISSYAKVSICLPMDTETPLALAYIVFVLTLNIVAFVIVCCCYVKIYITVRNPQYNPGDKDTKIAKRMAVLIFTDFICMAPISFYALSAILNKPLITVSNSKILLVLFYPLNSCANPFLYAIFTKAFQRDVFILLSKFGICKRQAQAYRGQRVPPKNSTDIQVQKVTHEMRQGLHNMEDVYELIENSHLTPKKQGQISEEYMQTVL
Estrogen receptor (Homo sapiens), sequence (P03372 whole entry, looked up): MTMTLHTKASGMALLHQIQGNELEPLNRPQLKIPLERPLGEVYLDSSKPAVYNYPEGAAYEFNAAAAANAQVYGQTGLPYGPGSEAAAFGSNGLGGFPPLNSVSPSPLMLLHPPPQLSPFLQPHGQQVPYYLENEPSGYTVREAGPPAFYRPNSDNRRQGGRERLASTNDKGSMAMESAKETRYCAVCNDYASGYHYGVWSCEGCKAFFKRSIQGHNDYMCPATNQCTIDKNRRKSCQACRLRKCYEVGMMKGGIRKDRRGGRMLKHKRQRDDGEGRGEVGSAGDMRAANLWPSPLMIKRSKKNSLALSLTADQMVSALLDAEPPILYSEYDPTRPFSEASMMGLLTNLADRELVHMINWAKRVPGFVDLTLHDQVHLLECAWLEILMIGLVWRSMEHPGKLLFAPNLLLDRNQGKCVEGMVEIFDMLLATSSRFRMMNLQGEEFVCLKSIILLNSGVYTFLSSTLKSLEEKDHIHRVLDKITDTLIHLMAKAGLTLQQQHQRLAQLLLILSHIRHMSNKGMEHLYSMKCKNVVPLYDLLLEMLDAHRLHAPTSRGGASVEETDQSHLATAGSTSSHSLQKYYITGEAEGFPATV
Androgen receptor (Homo sapiens), sequence (P10275 whole entry, looked up): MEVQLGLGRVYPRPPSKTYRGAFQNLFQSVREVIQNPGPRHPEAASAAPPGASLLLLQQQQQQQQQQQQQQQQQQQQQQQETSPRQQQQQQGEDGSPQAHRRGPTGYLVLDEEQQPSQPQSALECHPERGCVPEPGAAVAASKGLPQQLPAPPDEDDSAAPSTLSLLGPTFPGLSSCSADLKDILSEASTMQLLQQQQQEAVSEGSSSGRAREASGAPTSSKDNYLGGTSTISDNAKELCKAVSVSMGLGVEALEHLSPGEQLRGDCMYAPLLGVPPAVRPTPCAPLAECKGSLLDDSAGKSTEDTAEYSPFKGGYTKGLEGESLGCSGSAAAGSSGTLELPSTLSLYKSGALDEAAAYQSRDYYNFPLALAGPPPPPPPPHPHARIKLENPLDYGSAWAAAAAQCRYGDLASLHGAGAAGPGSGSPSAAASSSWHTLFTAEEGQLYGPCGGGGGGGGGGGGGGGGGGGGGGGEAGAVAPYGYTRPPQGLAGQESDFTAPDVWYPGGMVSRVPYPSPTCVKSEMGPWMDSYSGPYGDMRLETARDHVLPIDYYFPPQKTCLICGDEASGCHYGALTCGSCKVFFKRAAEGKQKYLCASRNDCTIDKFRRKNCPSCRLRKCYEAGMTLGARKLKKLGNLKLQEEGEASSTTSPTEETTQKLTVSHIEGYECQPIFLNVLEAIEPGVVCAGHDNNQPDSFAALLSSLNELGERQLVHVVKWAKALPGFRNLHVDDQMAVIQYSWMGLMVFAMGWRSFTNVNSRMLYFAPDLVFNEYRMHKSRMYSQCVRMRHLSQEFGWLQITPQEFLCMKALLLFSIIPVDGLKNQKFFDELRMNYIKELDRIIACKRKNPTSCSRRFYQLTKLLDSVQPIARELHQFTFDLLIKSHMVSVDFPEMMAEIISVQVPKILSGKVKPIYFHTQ
Estrogen receptor beta (Homo sapiens), sequence (Q92731 whole entry, looked up): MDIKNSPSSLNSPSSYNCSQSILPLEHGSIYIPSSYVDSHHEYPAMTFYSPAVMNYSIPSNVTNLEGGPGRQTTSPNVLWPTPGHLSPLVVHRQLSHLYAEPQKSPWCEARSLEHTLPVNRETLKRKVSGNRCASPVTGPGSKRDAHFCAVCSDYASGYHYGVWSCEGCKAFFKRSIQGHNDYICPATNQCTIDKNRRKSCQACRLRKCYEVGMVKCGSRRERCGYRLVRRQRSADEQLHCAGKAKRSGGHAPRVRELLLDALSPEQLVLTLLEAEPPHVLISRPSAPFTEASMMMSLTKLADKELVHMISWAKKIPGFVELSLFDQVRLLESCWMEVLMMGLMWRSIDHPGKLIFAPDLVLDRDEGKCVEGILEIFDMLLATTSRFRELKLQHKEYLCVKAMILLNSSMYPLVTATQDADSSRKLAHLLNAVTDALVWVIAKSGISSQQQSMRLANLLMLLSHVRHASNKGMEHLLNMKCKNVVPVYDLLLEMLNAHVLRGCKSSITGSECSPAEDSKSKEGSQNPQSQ

Turning to `Cc1ccc2c(c1)C(=O)OC2=O`, the Potency result in assay [1], in assay [2], in assay [3], in assay [4], in assay [5] and in assay [6] was “inactive” in each case.

As for `O=Cc1ccccc1C=O`, the Potency in assay [1] is 2.43 µM (active) and inactive; in [3] it was 54.5 µM (active) and inactive. Further, the Potency result in [2], in [4], in [5], in [7], in assay [6] and in assay [8] was “inactive” each time. The Potency entry in assay [9] and in assay [10] was “inactive” throughout.

As for `CN(Cc1cnc2nc(N)nc(N)c2n1)c1ccc(C(=O)N[C@@H](CCC(=O)O)C(=O)O)cc1`, the Potency result in assay [1], in [2], in assay [3], in [7], in [9] and in assay [10] was “inactive” each time. Moreover, the Potency in [5] is 172 nM (active) and 133 nM (active).

In the case of `O=C(O)CCCC(=O)O`, the Potency entry in [1], in assay [3], in [4], in assay [5], in [6] and in [9] was “inactive” in each case. Also, the Potency entry in assay [10] was “inactive”. Moreover, the Potency in assay [2] is 30 µM (active) and inactive.

Consider `NCCOCCO`, for which the Potency entry in assay [1], in assay [2], in [3], in assay [4], in assay [5] and in assay [6] was “inactive” throughout.

Consider `CN1CCOCC1`, for which the Potency result in [1], in assay [2], in assay [3], in assay [4], in assay [5] and in [6] was “inactive” in each case.

As for `CN(C)/N=N/c1nc[nH]c1C(N)=O`, the Potency result in assay [1], in assay [2], in assay [3], in assay [4], in [5] and in [6] was “inactive” each time. Further, the Potency result in assay [9] and in [10] was “inactive” in each case.

Regarding `[O-]/[N+](=N\O)c1ccccc1`, the Potency entry in [1], in assay [2], in assay [3], in [4], in assay [5] and in assay [6] was “inactive” in each case. Also, the Potency result in assay [8], in assay [9] and in [10] was “inactive” each time.

Regarding `C=CCCCCCCCCCC`, the Potency result in assay [1], in assay [2], in assay [3], in [4], in assay [5] and in assay [6] was “inactive” throughout.

`Clc1ccc(Sc2cc(Cl)c(Cl)cc2Cl)cc1`: the Potency result in assay [1], in assay [2], in assay [3], in [4], in assay [5] and in assay [6] was “inactive” each time. Further, the Potency result in [9] and in [10] was “inactive” in each case.

Regarding `c1ccc2c(c1)ccc1ncccc12`, the Potency result in assay [1], in assay [2], in assay [3], in assay [4], in assay [5] and in [7] was “inactive” in each case. In addition, the Potency entry in assay [6], in [9] and in [10] was “inactive” each time.

For `CC(C)=CCO`, the Potency entry in assay [1], in assay [2], in assay [3], in [4], in assay [5] and in assay [6] was “inactive” throughout. Further, the Potency result in assay [9] and in assay [10] was “inactive” throughout.

With `COC(=O)CC(=O)OC`, the Potency result in assay [1], in assay [2], in [3], in assay [4], in assay [5] and in assay [6] was “inactive” in each case. Besides, the Potency entry in assay [9] and in assay [10] was “inactive” each time.

For the compound `Cc1ccc(C(C)(C)C)c(O)c1`, the Potency result in assay [1], in [2], in assay [3], in assay [4], in [6] and in assay [8] was “inactive” throughout. Further, the Potency entry in assay [9] and in assay [10] was “inactive” in each case.

In the case of `O=[Se](O)O`, the Potency entry in assay [1], in [2], in assay [3], in assay [6], in assay [8] and in assay [9] was “inactive” throughout. The Potency entry in assay [10] was “inactive”. For the same compound, the Potency in assay [4] was 8.64 µM (active). Moreover, the activity change, negative = cytotoxicity in assay [5] is 1.8% [at 19 µM] (inactive).

For the compound `CC(=O)[C@@]1(O)CC[C@H]2[C@@H]3C[C@H](C)C4=CC(=O)C=C[C@]4(C)[C@@]3(F)[C@@H](O)C[C@@]21C`, the Potency in assay [1] was 6.11 µM (active) and inactive. In addition, the Potency entry in assay [2], in assay [3], in assay [4], in assay [5], in assay [6] and in assay [8] was “inactive” each time.

`[Na+]`: the Potency result in [1], in [4], in [5], in assay [6] and in [8] was “inactive” each time.

As for `C1COCCN1`, the Potency entry in [1], in assay [2], in assay [3], in assay [5], in assay [6] and in [8] was “inactive” each time. For the same compound, the Potency entry in assay [9] and in [10] was “inactive” in each case.

`NC[C@H](O)c1ccc(O)c(O)c1`: the Potency result in assay [1], in assay [4], in assay [5] and in assay [6] was “inactive” in each case.

As to `CC/C=C\C/C=C\C/C=C\CCCCCCCC(=O)O`, the Potency entry in assay [1] was “inactive and 43.3 µM (active)”; in [5] it was 24.1 µM (active) and inactive. Further, the Potency result in assay [2], in [3], in assay [6], in [8], in [9] and in [10] was “inactive” in each case.

Turning to `Cc1ccc(/C(=C\CN2CCCC2)c2ccccn2)cc1`, the Potency in [1] is 25.6 µM (active). In addition, the Potency entry in [4], in [5], in assay [6], in assay [8], in assay [9] and in assay [10] was “inactive” throughout.

In the case of `CC1(C)NC(=O)N(c2ccc([N+](=O)[O-])c(C(F)(F)F)c2)C1=O`, in assay [1], the Potency was 15.4 µM (active). Also, the Potency entry in assay [2], in assay [3], in assay [5], in [6], in assay [9] and in assay [10] was “inactive” each time.

In the case of `c1ccc2c(c1)ccc1cc3c(ccc4ccccc43)cc12`, the Potency entry in assay [1], in assay [4], in assay [5], in [6], in [8] and in assay [9] was “inactive” in each case.

For `O=S1(=O)CCCO1`, the Potency entry in [1], in assay [2], in [3], in assay [5], in [6] and in assay [9] was “inactive” in each case. For the same compound, the Potency result in assay [10] was “inactive”.

Take `CC(=O)Oc1c(C)c(C)c2c(c1C)CC[C@@](C)(CCC[C@H](C)CCC[C@H](C)CCCC(C)C)O2`: the Potency entry in [1], in [4], in [5], in assay [6], in assay [9] and in [10] was “inactive” throughout.
